This is a sample that favours compounds with a hit; in the whole collection about 2.3% have one here.
CHRM1 antagonist – human CHRM1 antagonism. P11229. CHO-K1 hM1, Fluo-8 calcium fluorescence, ACh EC80 antagonist. inhibition, % at 3 µM. hit rate 1.3% among 360,000. AID 588852;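 active means percent inhibition above its own plate's cutoff, namely the mean of that plate's compound wells plus 3 SD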;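 further: peak over basal fluorescence ratio during 140 s after agonist addition; 0% = ACh EC80 plus DMSO and 100% = DMSO alone without agonist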
Target sequence (P11229 whole entry, looked up): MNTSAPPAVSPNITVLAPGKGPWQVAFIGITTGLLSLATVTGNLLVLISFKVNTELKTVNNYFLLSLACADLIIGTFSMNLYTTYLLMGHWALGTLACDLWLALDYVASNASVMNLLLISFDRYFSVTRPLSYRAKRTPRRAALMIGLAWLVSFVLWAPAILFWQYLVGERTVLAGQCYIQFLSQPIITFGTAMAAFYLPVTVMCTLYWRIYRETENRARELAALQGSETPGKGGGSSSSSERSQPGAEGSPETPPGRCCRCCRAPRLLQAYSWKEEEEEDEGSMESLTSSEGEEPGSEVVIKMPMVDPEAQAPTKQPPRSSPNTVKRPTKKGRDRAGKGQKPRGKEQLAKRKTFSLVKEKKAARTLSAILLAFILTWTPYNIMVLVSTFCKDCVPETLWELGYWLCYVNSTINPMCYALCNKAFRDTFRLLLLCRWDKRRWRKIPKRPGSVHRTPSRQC
CHRM1 agonist – human M1 muscarinic receptor agonism | P11229 | CHO-K1 hM1, Fluo-8 calcium fluorescence, agonist mode; 0% DMSO, 100% acetylcholine EC100 | activation, % at 3 µM | hit rate 0.33% among 360,000;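 active means activation above the run's mean compound activation plus 3 SD, cut at about 16% in these data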;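 further: peak over basal fluorescence ratio within a 140 s kinetic read after compound addition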
CHRM1 PAM – human CHRM1 positive allosteric modulation; CHO-K1 hM1, Fluo-8 calcium fluorescence, ACh EC20; 0% = ACh EC20, 100% = maximal ACh; activation, % at 3 µM; AID 588819; hit rate 0.088% among 360,000; in the data active means activation above about 19%, passing the limit was not always enough
M1 PAM parental – M1 PAM counterscreen hit in parental CHO-K1 cells; ATP EC20, Fluo-8 calcium fluorescence; 0% at ATP EC20, 100% at ATP max; activation, % at 3 µM; hit rate 0.02% among 360,000;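 active means activation above the run cutoff, the mean activation of all test compounds plus 3 SD, cut at about 40% in these data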;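 further: peak over basal fluorescence ratio in a 140 s read after ATP addition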
M1 ag parental – counter-screen for M1 agonists: effect in parental CHO-K1 cells | activation, % at 3 µM | hit rate 0.48% among 360,000 | AID 602248 | Fluo-8 calcium fluorescence; scaled to maximal ATP response, vehicle zero; in the data active means activation above about 15%;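 further: untransfected CHO-K1 host cells lacking M1 receptor as counterscreen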
CHO-K1 Ca antag – M1 antagonist counterscreen hit in parental CHO-K1 cells; ATP-induced calcium, Fluo-8 fluorescence; inhibition, % at 3 µM; hit rate 0.6% among 360,000;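 active means inhibition above a per-plate cutoff, the plate's mean sample inhibition plus 3 SD, cut at about 24% in these data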;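 further: 0% = DMSO plus EC80 ATP and 100% = DMSO alone without ATP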
* = called active by the depositor.

What do the screens show for `Cc1ccccc1CCN1CCCC(CN(C)C(=O)C(=O)c2ccco2)C1` (stereo unspecified)?
CHRM1 antagonist: 29; CHRM1 agonist: -7; CHRM1 PAM: -13; M1 PAM parental: -11; M1 ag parental: 0; CHO-K1 Ca antag: -1

How did O=C(Nc1ccc(S(=O)(=O)N2CCCCC2)cc1)c1ccc(CN2CCc3ccccc3C2)cc1 do in these assays?
CHRM1 antagonist: 27; CHRM1 agonist: -4; CHRM1 PAM: -12; M1 PAM parental: -4; M1 ag parental: 0; CHO-K1 Ca antag: 33*

Results for CSc1ccc(CN2CCC2(C)C(=O)Nc2cccc(NS(C)(=O)=O)c2)cc1 (stereo unspecified) ?
CHRM1 antagonist: -17; CHRM1 agonist: -2; CHRM1 PAM: 0; M1 PAM parental: 10; M1 ag parental: 3; CHO-K1 Ca antag: -4

How did COc1cc(C(=O)Oc2cccc(Nc3ncnc4ccccc34)c2)cc(OC)c1OC do in these assays?
CHRM1 antagonist: 41*; CHRM1 agonist: 0; CHRM1 PAM: -20; M1 PAM parental: -3; M1 ag parental: 11; CHO-K1 Ca antag: 11

Results for Cc1ccccc1-n1c(-c2ccc(Cl)cc2)cnc1SCC(=O)NC1CCS(=O)(=O)C1 (stereo unspecified) ?
CHRM1 antagonist: -5; CHRM1 agonist: -8; CHRM1 PAM: 9; M1 PAM parental: 17; M1 ag parental: 1; CHO-K1 Ca antag: -2

Results for FC(F)(F)c1cccnc1Oc1ccc(C2=NCCS2)cc1 ?
CHRM1 antagonist: -6; CHRM1 agonist: 24*; CHRM1 PAM: 1; M1 PAM parental: 22; M1 ag parental: 2; CHO-K1 Ca antag: -9

What do the screens show for `CCN(CC)CC(=O)NCC1(c2ccccc2)CCCC1`?
CHRM1 antagonist: 66*; CHRM1 agonist: -8; CHRM1 PAM: -27; M1 PAM parental: -6; M1 ag parental: 0; CHO-K1 Ca antag: 7

Results for O=C(CN1CCN(c2ncc(C(F)(F)F)cc2Cl)CC1)N1CCN(c2ncc(C(F)(F)F)cc2Cl)CC1 ?
CHRM1 antagonist: -6; CHRM1 agonist: 0; CHRM1 PAM: -6; M1 PAM parental: 13; M1 ag parental: 1; CHO-K1 Ca antag: -8

What do the screens show for `CCc1nc2ccc(C(=O)N(CC)CCN(C)C)cn2c1N(C)CCCc1ccccc1`?
CHRM1 antagonist: 52*; CHRM1 agonist: -8; CHRM1 PAM: -34; M1 PAM parental: 1; M1 ag parental: 1; CHO-K1 Ca antag: -14

Results for COC(=O)c1ccc(NC(=O)Nc2ccc(F)c(Cl)c2)cc1 ?
CHRM1 antagonist: 32*; CHRM1 agonist: 7; CHRM1 PAM: -19; M1 PAM parental: 3; M1 ag parental: 15*; CHO-K1 Ca antag: 17

What do the screens show for `CC1(C)C(=O)Nc2ccccc2N1C(=O)COC(=O)CSc1ccc(Cl)cc1`?
CHRM1 antagonist: -4; CHRM1 agonist: -4; CHRM1 PAM: 2; M1 PAM parental: -5; M1 ag parental: 2; CHO-K1 Ca antag: -10

What do the screens show for `C=CCN(CC=C)CCCOc1ccccc1C(=O)OC`?
CHRM1 antagonist: -14; CHRM1 agonist: -10; CHRM1 PAM: 7; M1 PAM parental: 27; M1 ag parental: 1; CHO-K1 Ca antag: -11

How did O=C(Nc1ccc(Br)cc1)c1cccc(S(=O)(=O)Nc2cnc3ccccc3c2)c1 do in these assays?
CHRM1 antagonist: 18; CHRM1 agonist: 1; CHRM1 PAM: -7; M1 PAM parental: -7; M1 ag parental: 6; CHO-K1 Ca antag: 16

How did Cn1ccc2c(-c3ccc(F)cc3)cc3c(c21)C1CCC3C1 (stereo unspecified) do in these assays?
CHRM1 antagonist: -14; CHRM1 agonist: -1; CHRM1 PAM: 9; M1 PAM parental: 7; M1 ag parental: 1; CHO-K1 Ca antag: -1

What do the screens show for `CCN(CC)c1ccc(/C=C(/C#N)c2nc3ccc(C)cc3[nH]2)c(OC(C)C)c1`?
CHRM1 antagonist: 52*; CHRM1 agonist: 31*; CHRM1 PAM: -25; M1 PAM parental: -14; M1 ag parental: 39*; CHO-K1 Ca antag: 50*

How did CCN(CC)C(=S)NC(=O)c1cc(OC)c(OC)c(OC)c1 do in these assays?
CHRM1 antagonist: 9; CHRM1 agonist: -4; CHRM1 PAM: -11; M1 PAM parental: -7; M1 ag parental: 0; CHO-K1 Ca antag: 7

Screening data: PubChem BioAssay, The Scripps Research Institute Molecular Screening Center
